# High-throughput results (PubChem)
# The entries come from a sample that favours hits as a whole.
# Pf Dd2 inh: qHTS Primary assay for Inhibitors of Plasmodium falciparum Dd2 growth in vitro; 120,000 compounds, 4.3% hits; P. falciparum Dd2 growth, SYBR Green, 72 h; Potency, µM (titrated, usually from 28.9 µM), inactives show top-dose activity, negative = inhibition, usual class: inhibitors; active = well fitted inhibition curve with a large enough effect;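 note: plate controls were DMSO vehicle for no effect and reference drug for full effect; nearly all actives have a fitted effect of over 65% in size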
#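 Infected erythrocytes (Dd2, 0.3% parasitemia, 2.5% hematocrit final) are added to compound in RPMI-1640/Albumax II medium, grown 72 h at 37C in low oxygen, then lysed with saponin/Triton-X containing SYBR Green and read by fluorescence.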
# * hit, by the source's call; i = inactive; [ ] = dose if it differs, or a comment. Potency is the fitted concentration of half-maximal effect.
SMILES,Pf Dd2 inh
Cc1cc(C)c(CNC(=O)c2cc(-c3ccc(CO)cc3)cc3c2OCCN3C)c(=O)[nH]1,-10%[44.1 µM]
COc1ccc(NC(=O)c2ccc3c(c2)CCN3S(=O)(=O)c2ccc(C)cc2)cc1Cl,8.9µM*
CCC(=O)N1c2ccccc2CC1C(=O)NCCCN1CCN(c2ccc(OC)cc2)CC1 (stereo not drawn),7%
COc1cc2cc(CN3CCC(N(C)C)C3)c(-c3cccc(Cl)c3)nc2cc1OC (stereo not drawn),7.9µM*
Cc1cc(F)ccc1-c1cccc(COc2cnc3c(ccn3CC(=O)O)c2)c1,i
Cc1ccc(NC(=O)CN2C(=O)CCSc3ccc(S(=O)(=O)N4CCCC4)cc32)cc1,i
COc1ccc(C(=O)N2CCn3c(nn(-c4ccc(C(F)(F)F)cc4)c3=O)C2)cc1,-3%
COc1ccc(/C=C\c2onc(C)c2S(=O)(=O)N2CCC(C(=O)Nc3cccc(C)c3C)CC2)cc1,2.8µM*
CCOc1ccccc1NC(=O)C1=C(C)Nc2ncnn2C1c1ccc(C)o1 (stereo not drawn),-10%
COc1ccc(-c2nc3c(c(-c4ccccc4)n2)CN(C(=O)c2ccccc2Cl)CC3)cc1,10µM*
O=C(Nc1cccc(O)c1)c1cc(-c2ccccc2F)no1,-13%
COc1ccc(CN2C(=O)c3oc4ccccc4c(=O)c3C2c2ccc(O)c(OC)c2)cc1 (stereo not drawn),-16%
C=CCCC(CN1CCOCC1)Oc1ccc(Cn2ccnc2)cn1 (stereo not drawn),-15%
COC(=O)CN1C(=O)[C@@H]2C[C@@H](O)CN2C2(CN(Cc3ccccc3Cl)C2)C1=O,4%[44.1 µM]
CC(C)NC(=O)N1CNC(=O)C12CCN(C(=O)[C@@H](N)c1ccccc1)CC2,2%
COc1ccc(C(=O)N2C[C@@H]3C[C@H](C2)c2ccc(NS(=O)(=O)c4cccc(F)c4)c(=O)n2C3)cc1,i
COc1ccc2nc(N(Cc3cccnc3)C(=O)C3CCCCC3)sc2c1,2.5µM*
Cc1ccccc1Nc1sc(C(=O)c2ccccc2)c(N)c1S(C)(=O)=O,i[5.79 µM]
COc1ccc(CC(=O)N2CC(CO)C3(CCNCC3)C2)cc1OC (stereo not drawn),21%
Cc1ccc(NC(=O)c2nn(C)c3c2CS(=O)(=O)c2ccccc2-3)c(Cl)c1,-1%
COCCCNc1ncccc1-c1cc(-c2ccccc2)nc2c(C)noc12,i
Cn1nccc1C(=O)N1CCC(N2C[C@H](O)C[C@H]2C(=O)NC2CCCCC2)CC1,-14%
COc1cc(OC)c(NC(=O)c2cnn(-c3cccc(Cl)c3C)c2C2CCN(C(=O)OC(C)(C)C)CC2)cc1Cl,3.5µM*
CN(C)c1ccc(C(=O)N[C@H]2C[C@H]3C(=O)NC[C@@H](CCC(=O)NCc4cccs4)N3C2)cc1,i
CC1(C)C(=O)N(CC(=O)Nc2ccc(Cl)cc2)c2ccccc21,13%
SMILES,Pf Dd2 inh
CCCNC(=O)N1CCc2cc(OC)c(OC)cc2C1CNC(=O)c1ccccc1C (stereo not drawn),8.9µM*
CNCc1ccccc1-c1ccccc1,11µM*
COc1ccc(CC(=O)N2CCC3(CC2)CN(C(=O)c2ccc(Cl)cc2)CCO3)cc1,-8%
O=C1NCc2ccccc2CC12CCCCN2Cc1cncs1 (stereo not drawn),7%
CC(=O)NC1CC2(CCN(C(=O)CCCN(C)C)CC2)c2ccccc21 (stereo not drawn),20%
O=C(C1CC(=O)N(c2n[nH]c3ccccc23)C1)N1CCN(CCc2ccccn2)CC1 (stereo not drawn),-25%
O=C(c1ccccc1F)N1C[C@@H](COCC2CC2)[C@H](c2ccccn2)C1,12%
Cc1ccc(NC(=O)/C(C#N)=C/c2ccccc2Cl)cc1C,18%
CN(C)CCCNC(=O)c1cc2c(n1C)CCN(Cc1ccc(F)cc1)C2,-20%
O=C(O)CCC(=O)N1CCCC2(Cc3ccccc3N(C(=O)C3CCCC3)C2)C1 (stereo not drawn),6%
Cc1cnc(C)c(-c2cc(O)c3c(c2)CN(C(=O)C2CCOC2)CCO3)n1 (stereo not drawn),-16%
Cc1ncoc1C(=O)N1CCCCCCn2c(nnc2-c2ccc(F)cc2)CC1,i
CCOC(=O)c1c(C)oc2nc(C)nc(NCCc3ccc(OC)c(OC)c3)c12,-25%
CC1CCC2(CC1)NC(=O)N(CC(=O)NCCCc1ccccc1)C2=O (stereo not drawn),26%
CCC1=C(C(=O)OC)C(c2cccc(OC)c2OC)N2C(CC(=O)NC3CC3)=CSC2=N1 (stereo not drawn),i
CCN(CC)CC[C@H]1CN(C(=O)c2ccnc(Cl)c2)CC[C@H]1CC(=O)O,4%[44.1 µM]
Cc1cccc(C(=O)N2CCCC(c3nnnn3C)C2)c1 (stereo not drawn),18%
Cc1c(C)n(Cc2ccccc2)c2ccc(C(=O)NCc3ccco3)cc12,7.1µM*
COc1cccc(NC(=O)c2cnn(-c3ccccc3)c2-n2cccc2)c1,-27%
